Structures are written as SMILES. Screen size: about 190,000 compounds; about 4,100 (2.2%) were called active.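 The calls were made as follows: active = thallium flux slope and its plate-corrected score both differing from the plate sample mean at a set confidence after two filtering rounds, in either direction; inactive = the rest.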 The full list was thinned out, with actives kept by preference.

This assay deals with Solute carrier family 12 member 5 (Homo sapiens) (UniProt Q9H2X9). Put plainly: KCC2 cotransporter modulators, thallium flux, primary screen, cell-based, HEK293 KCC2, FluoZin-2 fluorescence, MLSMR (AID 1456).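 Also: slope of fluorescence scaled to starting intensity during 10 to 20 s after thallium.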 The settings on record: KCC2 cells, thallium flux FluoZin-2 fluorescence; at 10 µM.
Sequence of Solute carrier family 12 member 5 (Homo sapiens) (Q9H2X9 whole entry, looked up): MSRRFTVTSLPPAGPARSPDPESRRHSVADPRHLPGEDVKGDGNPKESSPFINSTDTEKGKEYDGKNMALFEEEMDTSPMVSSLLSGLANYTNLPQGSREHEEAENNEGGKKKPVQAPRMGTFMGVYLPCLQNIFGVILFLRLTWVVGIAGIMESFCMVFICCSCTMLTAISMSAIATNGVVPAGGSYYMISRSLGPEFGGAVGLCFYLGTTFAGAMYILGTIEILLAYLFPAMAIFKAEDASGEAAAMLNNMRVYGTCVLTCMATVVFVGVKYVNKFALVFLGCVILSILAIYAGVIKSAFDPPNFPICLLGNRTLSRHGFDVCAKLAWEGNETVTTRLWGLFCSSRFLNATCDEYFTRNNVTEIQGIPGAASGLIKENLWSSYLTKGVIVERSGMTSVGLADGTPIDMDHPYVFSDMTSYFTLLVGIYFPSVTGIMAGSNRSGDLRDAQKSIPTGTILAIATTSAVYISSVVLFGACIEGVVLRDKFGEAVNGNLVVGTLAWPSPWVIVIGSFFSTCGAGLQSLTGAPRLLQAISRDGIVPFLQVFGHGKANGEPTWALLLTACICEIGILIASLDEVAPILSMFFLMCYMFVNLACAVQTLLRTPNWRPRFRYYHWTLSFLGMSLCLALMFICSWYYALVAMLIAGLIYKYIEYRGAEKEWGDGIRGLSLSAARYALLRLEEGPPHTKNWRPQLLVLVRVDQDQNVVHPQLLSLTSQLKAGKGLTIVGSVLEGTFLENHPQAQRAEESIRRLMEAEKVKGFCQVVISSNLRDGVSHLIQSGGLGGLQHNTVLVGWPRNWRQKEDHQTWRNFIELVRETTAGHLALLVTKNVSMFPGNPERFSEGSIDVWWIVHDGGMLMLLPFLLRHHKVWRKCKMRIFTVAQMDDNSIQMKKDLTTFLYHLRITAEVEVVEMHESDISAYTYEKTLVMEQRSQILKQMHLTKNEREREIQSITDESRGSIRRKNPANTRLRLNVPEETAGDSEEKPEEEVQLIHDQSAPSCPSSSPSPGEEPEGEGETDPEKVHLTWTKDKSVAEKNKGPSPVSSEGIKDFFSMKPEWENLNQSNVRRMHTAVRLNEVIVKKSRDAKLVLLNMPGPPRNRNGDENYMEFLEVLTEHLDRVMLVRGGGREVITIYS
Consider `CN(C)S(=O)(=O)c1cccc(C(=O)Nc2cccnc2)c1`, for which the B-score of Tl+ flux slope (higher = more flux/activation; lower = inhibition) is 0.857 (inactive).
As for `CCN(CC)C(=O)CS(=O)CC(=O)Nc1cc(OCCOC)c(Cl)cc1Cl` (stereo not given), the figure is -0.00564 (inactive); as for `CC(=O)Nc1ccc(/C=C/C(=O)c2ccccc2)cc1`, -1.42 (inactive); as for `O=C(O)c1ccccc1C(=O)Nc1ccccc1[N+](=O)[O-]`, -0.0678 (inactive).
To `COc1ccc(N=Nc2ccc(O)c(P(=O)(c3ccccc3)c3ccccc3)c2)cc1` belongs -0.282 (inactive); to `O=C(CSc1ccc(-c2cccs2)nn1)Nc1ccccc1F`, -2.89 (active); to `O=C(Nc1cn(-c2ccccc2)nc1-c1ccccc1)c1ccccc1`, -1.74 (inactive).
As for `COC(=O)c1ccc(S(=O)(=O)N(CCO)Cc2ccccc2)n1C`, the figure is 0.0796 (inactive); as for `CC(NC(=O)C(=O)Nc1nccs1)c1ccccc1` (stereo not given), 2.74 (inactive); as for `O=S(=O)(Nc1ccc(OC(F)(F)F)cc1)c1cccc2nonc12`, -0.299 (inactive).
For `Cc1ccc(-c2noc(CN3CCN(Cc4ccccc4)CC3)n2)cc1`, the B-score of Tl+ flux slope (higher = more flux/activation; lower = inhibition) was -2.45 (active).
To `O=C(O)CC1(CC(=O)Nc2cccc(C(F)(F)F)c2)CCCC1` belongs -1.45 (inactive).
As for `COc1ccc(Cn2c(O)c(/C=C3/C=CC=N3)c(=O)[nH]c2=O)cc1`, the figure is -0.723 (inactive).
As for `O=C(CCn1c(=S)[nH]c2ccccc2c1=O)NCCCN1CCCC1=O`, the figure is -0.0162 (inactive); as for `O=C(Nc1nc2ccc([N+](=O)[O-])cc2s1)c1ccncc1`, 0.253 (inactive); as for `C/C(=N\NC(=S)Nc1ccc(C)cc1)c1cc2ccccc2o1`, 90.2 (active).
In the case of `CCOc1cccc(C(=O)Nc2nnc(-c3cccs3)s2)c1`, the B-score of Tl+ flux slope (higher = more flux/activation; lower = inhibition) is -0.21 (inactive).
Regarding `Cc1ccc(/C=N\n2c(-c3ccccc3)n[nH]c2=S)s1`, the B-score of Tl+ flux slope (higher = more flux/activation; lower = inhibition) is 5.99 (active).
To `COc1ccccc1N1CCN(C(=O)CSc2ncnc3c2cnn3-c2ccc(C)c(C)c2)CC1` belongs 5.99 (active); to `OC(c1ccccc1)C(CN1CCOCC1)c1ccccc1` (stereo not given), 0.0146 (inactive); to `O=C(CN1C(=O)COc2ccccc21)Nc1ccc(F)cc1`, 0.048 (inactive).
For `Cc1onc(-c2ccccc2)c1C(=O)N=C(N)c1ccc(Cl)cc1`, the B-score of Tl+ flux slope (higher = more flux/activation; lower = inhibition) is 1.42 (inactive).
To `O=c1c(-c2ccc3c(c2)OCCO3)c(C(F)(F)F)oc2cc(O)cc(O)c12` belongs -2.89 (active); to `O=C(NCc1cccs1)C1CCN(S(=O)(=O)c2ccc(Cl)cc2)CC1`, -0.17 (inactive); to `COc1ccc2[nH]c(C(=O)Nc3ccccc3Cl)cc2c1`, 0.0923 (inactive).
As for `CCn1c(Cc2cccs2)nnc1SCC(=O)c1ccc(C)cc1`, the figure is -1.23 (inactive).
To `CCOC(=O)c1c(NC(=O)C2(C)Cc3ccccc3C(=O)O2)sc2c1CCCC2` (stereo not given) belongs 1.05 (inactive); to `Cc1nn(-c2ccccc2)c(=O)c2noc(C)c12`, -0.0422 (inactive).
Consider `CS(=O)(=O)c1sc(C(=O)NC(=S)Nc2ccc(OC(F)(F)F)cc2)c2c1C=CCC2`, for which the B-score of Tl+ flux slope (higher = more flux/activation; lower = inhibition) was 6.79 (active).
To `COc1ccc(C(=O)/C=C/c2ccc(OC3CSC3)cc2)cc1` belongs 0.0132 (inactive); to `Cc1ccc(C)c(NC(=S)NNC(=O)c2csc(C)c2)c1`, 6.59 (active); to `CSc1nc2sc3c(c2c(=O)[nH]1)CCc1ccccc1-3`, 0.526 (inactive).
As for `COc1ccc(CN2CCNC(=O)C2CC(=O)N(C)Cc2ccccn2)cc1OC` (stereo not given), the figure is -0.00917 (inactive); as for `Cn1c(=O)c2c(ncn2CCc2ccccc2)n(C)c1=O`, -0.25 (inactive); as for `O=C(Nc1ccn(Cc2ccc(F)cc2)n1)c1ccncc1`, -1.12 (inactive).
To `Cc1ccc2c(C)c(C(=O)N3CCC(N4CCC(C(=O)NC5CC5)CC4)CC3)oc2c1` belongs -1.04 (inactive).
Turning to `O=C(Nc1ccc(S(=O)(=O)Nc2nccs2)cc1)c1cc(-c2ccncc2)nc2ccccc12`, the B-score of Tl+ flux slope (higher = more flux/activation; lower = inhibition) is -0.477 (inactive).
As for `COc1cc2c(cc1OC)C(/C=C/c1ccco1)=NCC2`, the figure is -1.64 (inactive).
To `CCOC(=O)C1CCN(C(=O)Nc2ccc(C)c(Cl)c2)CC1` belongs 0.0935 (inactive); to `Cc1ccc2c(c1)nnc1nnc(SCC(=O)O)n12`, -0.0291 (inactive).
As for `CN(Cc1nc(-c2cnccn2)no1)Cc1n[nH]c2c1CCCCC2`, the figure is -2.53 (inactive); as for `S=C(Nc1cccc(Cl)c1)Nc1ccc2cn[nH]c2c1`, -0.0612 (inactive); as for `CCn1c(SCC(=O)c2ccc3ccccc3c2)nnc1-c1cccs1`, -5.11 (active).
For the molecule `CNC(=S)N/N=C/c1ccc(N2CCOCC2)s1`, the B-score of Tl+ flux slope (higher = more flux/activation; lower = inhibition) was 1.59 (inactive).
As for `C/C(CC(=O)NC(C)c1ccccc1)=N\NC(N)=S` (stereo not given), the figure is -0.13 (inactive).
To `Oc1c(Cl)cc(Cl)c(Cl)c1Cc1c(O)c(Cl)cc(Cl)c1Cl` belongs 19.9 (active).
As for `C/C=C(\C)C(=O)N1CC2(CC(c3cccc(NC(=O)CCCCC)c3)=NO2)C[C@@H]1C(N)=O` (stereo not given in full), the figure is -0.00449 (inactive); as for `O=C(Nc1ccc(C(=O)O)cc1)/C(=C/c1ccc([N+](=O)[O-])cc1)NC(=O)c1ccccc1`, -0.11 (inactive).
For the molecule `COc1ccc(CNC(=O)CCn2cccc2)cc1`, the B-score of Tl+ flux slope (higher = more flux/activation; lower = inhibition) was 7.58 (active).
As for `CC(=O)NC(=S)Nc1ccc(NC(=O)c2cccnc2)cc1`, the B-score of Tl+ flux slope (higher = more flux/activation; lower = inhibition) is 1.03 (inactive).
As for `Cc1nc(Cl)c(C#N)c2c1CCCC2`, the figure is -1.49 (inactive); as for `O=[N+]([O-])c1cc([N+](=O)[O-])c2cccnc2c1O`, -1.12 (inactive); as for `CCCC(=O)N1c2ccccc2NC2=C(C(=O)CCC2)C1c1ccc(F)cc1` (stereo not given), 2.84 (active).
As for `c1nnc2c3c4c(sc3ncn12)CCC4`, the figure is -0.0315 (inactive); as for `c1ccc2c(c1)OCC(c1nn3cnnc3s1)O2` (stereo not given), -0.604 (inactive); as for `O=S(=O)(c1cccc(S(=O)(=O)N2CCC(n3nnc4ccccc43)CC2)c1)N1CCCCC1`, -6.25 (active).
To `OCCCC1CCCCN1Cc1nc(Cc2ccccc2Cl)no1` (stereo not given) belongs -0.7 (inactive).
For the molecule `Nc1nc(NCC2CCCO2)nc(Nc2ccccc2F)c1[N+](=O)[O-]` (stereo not given), the B-score of Tl+ flux slope (higher = more flux/activation; lower = inhibition) was 0.249 (inactive).
For the molecule `COc1cccc(Nc2nnc(SCC(=O)N3CC(=O)Nc4ccccc43)s2)c1`, the B-score of Tl+ flux slope (higher = more flux/activation; lower = inhibition) is -0.459 (inactive).
Take `O=C(NCC1CCCO1)c1ccccc1-c1nc(-c2ccccc2Cl)no1` (stereo not given): the B-score of Tl+ flux slope (higher = more flux/activation; lower = inhibition) was -1.09 (inactive).
To `COc1ccc(-c2cn(-c3ccc(OC)cc3)c(=S)[nH]2)cc1` belongs 8.53 (active); to `CC1(C)Cc2ccccc2-c2nnc(-c3cccc(O)c3)n21`, -0.616 (inactive).
To `CCOC(=O)c1c(C)oc(C)c(C(=O)OCC)c1=O` belongs -0.18 (inactive); to `CC(=O)/C(=N\Nc1ccc(Cl)cc1Cl)Sc1cccc2cccnc12`, 20.6 (active).
To `O=C(O)c1ccc(NC(=O)c2cn(-c3ccccc3)nc2-c2ccc(Cl)cc2)cc1` belongs -0.953 (inactive); to `CCOC(=O)c1cc2cc(-c3c(C(=O)OCC)oc4cc(O)cc(O)c4c3=O)ccc2o1`, -1.36 (inactive).
Consider `c1ccc2c(c1)OCCOCCOCCO2`, for which the B-score of Tl+ flux slope (higher = more flux/activation; lower = inhibition) is -0.0153 (inactive).
As for `CC(C)(C)Cc1nnc(NC(=O)c2cc(-c3ccccc3)nc3ccccc23)s1`, the figure is 0.0714 (inactive).
To `Cc1ccc(OCC(=O)NNC(=S)NCc2ccccc2)cc1` belongs 9.51 (active); to `C/C=N/N(c1ccccc1)c1ccccc1`, 0.121 (inactive).
As for `CCOc1cc2[nH]c(=O)n(CCC(=O)NCc3ccc(OC)cc3)c(=O)c2cc1OCC`, the figure is 0.0101 (inactive); as for `O=C(CCCn1c(=O)[nH]c2cc(Cl)ccc2c1=O)NCCN1CCN(c2ccccc2)CC1`, -1.09 (inactive).
With `Cc1ccc(-c2nnn(CC(=O)N(Cc3ccco3)C(C(=O)NC(C)(C)C)c3ccncc3)n2)o1` (stereo not given), the B-score of Tl+ flux slope (higher = more flux/activation; lower = inhibition) is -1.04 (inactive).
Consider `Cc1cccc(N=Nc2c(C)[nH]n(-c3ccccc3)c2=O)c1`, for which the B-score of Tl+ flux slope (higher = more flux/activation; lower = inhibition) was 0.0317 (inactive).
As for `NC(=O)N/N=C\c1cccs1`, the figure is 0.148 (inactive); as for `CCCCNC(=O)c1ccc(-n2c(=S)[nH]c3ccccc3c2=O)cc1`, 1.81 (inactive); as for `CCOC(=O)N/N=C/c1cccnc1`, 0.0775 (inactive).
With `CCC(C)NC(=O)C1c2ccccc2Oc2ccccc21` (stereo not given), the B-score of Tl+ flux slope (higher = more flux/activation; lower = inhibition) was 0.329 (inactive).
As for `O=C1CSC(=S)N1/N=C/c1ccc(O)c([N+](=O)[O-])c1`, the figure is 0.571 (inactive); as for `Cc1ccc(N=Cc2c(O)n(-c3nccs3)c(=O)c3ccccc23)c(C)c1`, -6.91 (active).
Consider `CCC(CC)NC(=O)CSc1nnc(-c2c[nH]c3ccccc23)o1`, for which the B-score of Tl+ flux slope (higher = more flux/activation; lower = inhibition) was -3.08 (active).
As for `COc1cc(C=O)ccc1Oc1nnnn1-c1ccccc1`, the figure is -0.736 (inactive); as for `Oc1ccc(N=Nc2nccs2)c(O)c1`, 0.824 (inactive); as for `COc1ccc(C(=O)NC2(C(F)(F)F)NC(=O)N(CCCc3ccccc3)C2=O)c(OC)c1OC` (stereo not given), -3.82 (active).
To `COC(=O)CSc1ncnc2c1cnn2-c1ccc(C)cc1C` belongs 0.528 (inactive); to `S=C(NCCc1ccccc1)Nc1ccccc1`, -0.293 (inactive); to `CN=C1C=C/C(=N/N=c2\ccn(O)cc2C)C=C1C`, 0.0998 (inactive).
To `COc1ccc(NC(=O)C2=NNC(=O)CC2)cc1S(=O)(=O)N1CCCCC1` belongs 1.01 (inactive); to `CCn1c(SCC(=O)N/N=C/c2ccccc2OCC(=O)O)nnc1-c1ccc(C(C)(C)C)cc1`, -0.932 (inactive).
As to `CCO[C@H]1OC(C(=O)NCc2ccccc2)=C[C@@H](c2coc3ccccc3c2=O)[C@@H]1CCCO`, the B-score of Tl+ flux slope (higher = more flux/activation; lower = inhibition) was -2.75 (active).
To `CC(C)Cc1nnc(NC(=O)CCC(=O)Nc2ccc3cn[nH]c3c2)s1` belongs 0.683 (inactive).
As for `O=S(=O)(c1cccc(-c2nnc3n2CCCCC3)c1)N1CCOCC1`, the figure is -1.09 (inactive); as for `CC(C)c1nc(SCC(=O)NC(=O)NC(C)(C)C)n[nH]1`, -0.671 (inactive).
To `Nc1ncc(-c2cc3ccccc3oc2=O)s1` belongs -0.488 (inactive).
For the molecule `O=C(COC(=O)c1ccccc1SCC(=O)NC1CCCCC1)NC1CCCCC1`, the B-score of Tl+ flux slope (higher = more flux/activation; lower = inhibition) is 0.427 (inactive).
